Screen size: about 360,000 compounds; about 740 (0.21%) were called active. A call without a number means that no potency is given here. Inconclusive results (about 2%) are left out. Calls come from the whole dose curve; as a rule, active = well fitted inhibition curve with a large enough effect; inconclusive = small, poorly fitted or top-dose-only effect; inactive = no such curve, though single readings can be large or run the other way. The full list was thinned out, with actives kept by preference.
Tested on: Plasmodium falciparum AMA1 (3D7) - RON2 peptide interaction
Assay: qHTS for Inhibitors of AMA1-RON; Towards Development of Antimalarial Drug Lead: Primary Screen; note: nearly all actives have a fitted effect of over 45% in size
Conditions: AlphaScreen AMA1-biotinylated RON2 peptide binding; series mostly up to 58.2 µM
Source text: Plasmodium, the causative agent of malaria, is one of the world's deadliest parasitic diseases. Currently there is no vaccine available and there is widespread resistance to common anti-malarial drugs. This warrants novel, alternative approaches for developing improved therapy. During infection, one such essential interaction is between two parasite proteins, the apical membrane antigen1 (AMA1) that is translocated onto the merozoite surface and the rhoptry neck protein 2 (RON2), which is transferred to the red blood cells (RBC) membrane during invasion (Besteiro et.al., 2009). Recently, the Miller lab has shown that the interaction between AMA1 and RON2 is essential for junction formation of the parasite with the host cell (Srinivasan et.al., 2011). The binding of the RON2 peptide to the hydrophobic pocket in AMA triggers the formation of the moving junction which provides a firm anchor for the parasite to pull itself into the RBC using its actin-myosin motor; an irreversible step that commits the parasite for invasion. Only one AMA1 and RON2 genes exists in Plasmodium and there are no alternate pathways. Moreover, the region corresponding to RON2 peptide is conserved in all P. falciparum isolates for which sequences are available. The key residues in the AMA1 hydrophobic pocket that binds RON2 are also conserved and indicate a functional constraint governing this essential step in invasion since a short RON2 peptide (RON2L) corresponding to the binding region on AMA1 is sufficient to compete with the native RON2 protein and inhibits invasion (Tonkin et.al, 2011). Therefore, developing small molecule inhibitors of this interaction offers a promising target opening a new arena for anti-malarial therapeutics drug design.
In collaboration with the Miller lab, a quantitative High Throughput Screen using the AlphScreen technology was developed using a recombinant his-tagged AMA1 and a biotinylated RON2 peptide. This fluorescent screen was assayed against the NIH Molecular Libraries Small Molecule Repository (MLSMR). Inhibition of this protein-protein interaction is the desired outcome of this assay. However, due the limitations of this AlphaScreen assay, a large number of artifacts were observed. An AlphaScreen counterscreen was run to identify the true inhibitors, triage compound activity, and weed out false positives.
NIH Chemical Genomics Center [NCGC]
NIH Molecular Libraries Probe Centers Network [MLPCN]
Assay Submitter (PI): Louis Miller, National Institute of Allergy and Infectious Disease (NIAID)
Two microliters of his-tagged AMA1 3D7 allele protein (final concentration 25 nM) was dispensed into a 1,536-well assay plate. Small molecules and positive control peptides were pin-transferred (23 nL or 46 nL) via Kalypsys pin-tool equipped with a 1,536-pin array, resulting in final compound and peptide concentration ranges of 91.5 nM - 57.2 µM, and 15.6 nM - 2.00 µM, respectively. Unlabeled RON2 peptide or R1 peptide ([…]) that specifically binds the 3D7 AMA1 was used as a positive control that inhibited the binding of RON2L to AMA1. After 15 minutes incubation, 1 uL of biotinylated RON2 peptide (final concentration 25 nM) or buffer were dispensed and the assay plate was incubated for an additional 30 minutes at room temperature and protected from light. This was followed by an addition of 1 uL mixture of donor and acceptor beads (10 ug/mL final concentrations for each). The plates were incubated for 30 min at room temperature and read using the EnVision(R) plate reader (PerkinElmer). Maximum inhibition response was normalized to the positive control signal while no inhibition response was normalized to the DMSO treated wells.
Potency is the fitted concentration of half-maximal effect.

Compound | Potency | activity change, negative = inhibition
COc1ccc(CNC(=O)COC(=O)C2=Cc3ccccc3OC2)cc1 | inactive | –
COc1cccc(N(C(=O)c2snc(C(N)=O)c2N)C(C(=O)NCC2CCCO2)c2c[nH]c3ccccc23)c1 (centres undefined) | inactive | –
O=C(OCC#CCSc1nnc(-c2ccncc2)o1)c1sc2ccccc2c1Cl | inactive | –
Cc1ccc(C2=C/C(=C\c3cccnc3)C(=O)O2)cc1 | inactive | –
O=C1/C(=C\c2cccnc2)CN(Cc2ccccc2)C/C1=C\c1cccnc1 | inactive | –
CCCCC(O)C1=C[N+](=O)CC=C1 (centres undefined) | inactive | –
COc1ccc(C2(CNC(=O)C(c3ccccc3)c3ccccc3)CCOCC2)cc1OC | inactive | –
CCOC(=O)c1ccccc1NC(=O)COC(=O)C(Cc1c[nH]c2ccccc12)NC(C)=O (centres undefined) | inactive | –
CC1CCC(NC(=O)CN(C)S(=O)(=O)c2ccc3c(c2)c(=O)n(C)c(=O)n3C)CC1 (centres undefined) | inactive | –
CCOc1ccccc1-n1c(SCC(=O)NCc2ccco2)nnc1-c1ccncc1 | inactive | –
O=[N+]([O-])c1ccc(Sc2n[nH]c(-c3ccco3)n2)nc1 | inactive | –
Cc1cc(NC(=O)CSc2nnnn2-c2ccc(F)cc2)no1 | inactive | –
Nc1ccc2c(c1)C(=Cc1cccnc1)c1ccccc1-2 | 20 µM (active) | –
Cc1ccc([N+](=O)[O-])c(OCCCNCC(C)O)c1 (centres undefined) | inactive | –
CC(=O)c1ccc(NC(=O)C(C)NCc2ccc(Cl)cc2)cc1 (centres undefined) | inactive | –
CN(Cc1c(F)cccc1Cl)C(=O)COC(=O)Cn1cnc2ccccc2c1=O | inactive | –
CCCCN(C(=O)c1nn(C)c(=O)c2ccccc12)c1c(N)n(CCC)c(=O)[nH]c1=O | inactive | –
CN(Cc1ccccc1F)c1cc2c(c3c1ccn3C)C1CCC2O1 (centres undefined) | 31.6 µM (active) | –
CC(C)(C)c1nnc(N/N=C/c2ccc(O)cc2)n(N)c1=O | inactive | –
CC12COC3(C(=O)Nc4ccc(Cl)cn4)CC1CCC32C (centres undefined) | inactive | –
Cc1coc(C)c1C(=O)CC1(O)C(=O)N(C)c2ccc(Cl)cc21 (centres undefined) | inactive | –
CC(C)CC(=O)N1CCN(Cc2ccccc2Br)CC1 | 20 µM (active) | –
NC(=S)Nc1c(Cl)cccc1Cl | inactive | –
CN(C)c1ccc(CSc2ccccc2)cc1 | 8.91 µM (active) | –
COc1ccccc1CN1CCN(C(=O)Cc2ccccc2)CC1 | inactive | –

Compound | Potency | activity change, negative = inhibition
CCCCc1nc2c(=O)[nH]c3ccccc3c2o1 | inactive | –
CCOC(=O)c1c(-n2cnnn2)sc(C)c1C | inactive | –
CC(C)(C)c1ccc(NC(=O)COC(=O)CCc2nc3ccccc3c(=O)[nH]2)cc1 | inactive | –
Cc1ccc(NC(=O)CN2CCCCC2)c2c1CC(C)(C)O2 | inactive | –
C=C1c2c(Cl)ccc(O)c2C(O)=C2C(=O)[C@]3(O)C(O)=C(C(N)=O)C(=O)[C@@H](N(C)C)[C@@H]3[C@@H](O)C12 (some centres undefined) | 1.41 µM (active) | –
CN(C)c1ccc(C(CC(=O)O)C(=O)O)cc1 (centres undefined) | inactive | –
CC1(C(=O)NCC2CCOCC2)Cc2c(-c3cccc(C(N)=O)c3)ccnc2O1 (centres undefined) | inactive | –
O=C(Nc1ccc2c(c1)nc1n2CCCCC1)c1cc(S(=O)(=O)N2CCOCC2)ccc1Cl | inactive | –
CCCCN(C(=O)CSCc1ccc(C)cc1)c1c(N)n(Cc2ccccc2)c(=O)[nH]c1=O | inactive | –
Cc1cc(O)c(C(=O)/C=C/c2c(F)c(F)c(F)c(F)c2F)c(=O)o1 | inactive | –
CC(=O)c1c(C)[nH]c(C(=O)OCC(=O)Nc2cc(S(=O)(=O)N3CCCCC3)ccc2C)c1C | inactive | –
OCC#CC[N+]1(CC#Cc2ccccc2)CCCC1 | inactive | –
COC(=O)Nc1ncc(CN2CCCCC2)s1 | inactive | –
CC1(C)Cc2c(sc(NC(=O)C(=O)NCC3CCCO3)c2C(=O)O)CO1 (centres undefined) | inactive | –
CCn1c(SCC(=O)Nc2cc(C)c(Cl)cc2OC)nnc1-c1ccco1 | 33.6 µM (active) | –
O=C1CC(=O)Nc2cc(S(=O)(=O)N3CCN(c4cccc(C(F)(F)F)c4)CC3)ccc2N1 | inactive | –
Cc1cccc(CSc2nc3c(c(=O)n2C)SCC3)c1 | inactive | –
O=c1ccc2c(-c3ccccc3S(=O)(=O)O)c3ccc(O)c(O)c3oc-2c1O | 5.01 µM (active) | –
CN1CCN(Cc2nc3cc(NC(=O)COc4ccc([N+](=O)[O-])cc4)ccc3n2C)CC1 | inactive | –
Cc1noc(C)c1S(=O)(=O)N(C)Cc1ccccc1 | inactive | –
COc1cccc(-c2ccc3c(c2)N(Cc2ccccc2OC)C(=O)C(C)S3)c1 (centres undefined) | inactive | –
COc1ccc(/C(N)=N/OC(=O)Oc2ccccc2)cc1 | inactive | –
Nc1ccc2nc3c(=O)[nH]c(=S)[nH]c3nc2c1 | 1.41 µM (active) | –
CC(=O)Nc1ccc(S(=O)(=O)Nc2nc3n(n2)C(c2ccccc2)CC(=O)N3)cc1 (centres undefined) | inactive | –
COc1ccc(NC(=O)NC2CC3CCCC(C2)N3Cc2ccccc2)cc1 (centres undefined) | inactive | –

Compound | Potency | activity change, negative = inhibition
O=C(CSc1nnc(-c2ccncc2)o1)Nc1cccc(Cl)c1 | inactive | –
CCCCCOC(=O)C1=C(C)Nc2nnnn2C1c1ccc(OC)c(OC)c1OC (centres undefined) | inactive | –
N#Cc1cccc(CSc2nnc(CCCO)n2-c2ccccc2)c1 | inactive | –
CCC(C)C(=O)Nc1ccccc1N1CCN(c2ccc(F)cc2)CC1 (centres undefined) | inactive | –
COc1ccc(CN2C(=O)C(C)S/C2=N/N=C/c2ccco2)cc1 (centres undefined) | inactive | –
Cc1cc(NC(=O)CCS(=O)(=O)c2ccc(F)cc2)no1 | inactive | –
CCOC(=O)C1CCCN(C(=O)c2ccc(CS(=O)(=O)c3ccc(Br)cc3)o2)C1 (centres undefined) | inactive | –
CC(=O)Nc1nc(C)c(Cc2ccccc2)c(=O)[nH]1 | inactive | –
C=CC(=O)Nc1ccc(Nc2ccnc(Nc3ccc(N4CCN(C)CC4)cc3)n2)cc1 | 15.8 µM (active) | –
COc1ccccc1/C=N/N1CCN(Cc2ccccc2Cl)CC1 | 15.8 µM (active) | –
COc1ccc(C2CC(c3ccc(C)cc3)Nc3nc(N)nn32)cc1 (centres undefined) | 3.16 µM (active) | –
CC1=C(C(=O)Nc2ccc(Cl)cc2)C(c2ccco2)NC(=O)N1 (centres undefined) | inactive | –
COCCOC(=O)C1=C(C)NC(=O)NC1c1cc2c(cc1Br)OCO2 (centres undefined) | inactive | –
O=C(CSc1nnc(-c2cccs2)n1Cc1ccccc1)N1CCc2ccccc2C1 | inactive | –
Cc1ccc(NC(=O)COC(=O)CCc2nc3ccccc3n2-c2ccccc2)c(C)c1 | inactive | –
CCC1SC2=NCCN2C1(O)c1ccc(Cl)cc1 (centres undefined) | inactive | –
CSc1c(SCc2ccccc2)cnn(Cc2ccccc2)c1=O | inactive | –
COc1ccc(-c2nc3c(s2)CCc2onc(-c4ccc(Br)cc4)c2-3)cc1 | inactive | –
Cc1ccccc1NC(=O)COC(=O)c1cc(C)n(C2CC2)c1C | – | 4.53% [at 11.6 µM] (inactive)
COc1ccc(N2C(=O)/C(=C/c3ccco3)C(=O)NC2=S)cc1 | 15.8 µM (active) | –
CCCC1CC(C)(C(=O)Cn2[nH]c(=O)ccc2=O)OC1=O (centres undefined) | inactive | –
CC1=C(C(=O)Nc2ccccc2)C(c2cccs2)C(C#N)=C(SCC#N)N1 (centres undefined) | inactive | –
Cc1c(S(=O)(=O)NCc2ccccc2)c(=O)n(C)c(=O)n1C | inactive | –
CSc1ccc(/C=N/N2CCN(Cc3ccccc3Cl)CC2)cc1 | 14.1 µM (active) | –
CN(C)C(=O)CSc1n[nH]c(-c2ccco2)n1 | inactive | –

Compound | Potency | activity change, negative = inhibition
COc1ccc(CN2CCC(c3nc4ccc(Cl)cc4[nH]3)CC2)cc1 | inactive | –
O=C(Nc1ccccc1-c1nnn(CC(=O)N2CCCc3ccccc32)n1)c1cccc(Cl)c1 | inactive | –
Cc1ccc(C(C(=O)NC2CCCCC2)N(C(=O)c2csnn2)C2CC2)o1 (centres undefined) | inactive | –
CCn1c(SCC(=O)NC2=NCCS2)nnc1C(C)NC(=O)c1ccccc1F (centres undefined) | inactive | –
CC(C)CCNC(=O)Cn1c(=O)oc2cc(S(=O)(=O)N3CC(C)CC(C)C3)ccc21 (centres undefined) | inactive | –
CN1OC[C@@H]2CN(S(=O)(=O)c3cccc(C(F)(F)F)c3)[C@H](c3ccc(-c4cc5ccccc5o4)cc3)C[C@@H]21 | inactive | –
CCOc1ccccc1NC(=O)Cn1ncc2ccc([N+](=O)[O-])cc21 | inactive | –
CN(C(=O)CN(CCO)CC(=O)N(C)C(C)(C)Cc1ccccc1)C(C)(C)Cc1ccccc1 | inactive | –
CC(Sc1nnnn1C1CCCCC1)C(=O)O (centres undefined) | inactive | –
Cc1ccc(-c2nn(C(C)(C)C)c3ncnc(N)c23)cc1 | inactive | –
Cc1ccc(S(=O)(=O)/N=C(\CN2CCOCC2)N2CCOCC2)cc1 | inactive | –
CC1CCCN(C(=O)Cn2c(=O)oc3ccccc32)C1 (centres undefined) | inactive | –
O=C(Nn1cnnc1)c1cc(Cl)ccc1Cl | inactive | –
Cc1c(C)c2c(OCC(=O)N[C@@H](C(=O)O)c3ccccc3)cc3c(c2oc1=O)CCC(C)(C)O3 | inactive | –
COc1ccc(N2CCN(C(=S)Nc3ccc(S(N)(=O)=O)cc3)CC2)cc1 | inactive | –
CCNC(=O)N1CCNC(=O)C1CC(=O)Nc1ccc(C(=O)OCC)cc1 (centres undefined) | inactive | –
Cc1ccc(C(=O)NCCc2nnc(SCC(=O)Nc3cccc(C(=O)O)c3)n2C)cc1 | inactive | –
c1ccc(CCC2=NCCn3cccc32)cc1 | inactive | –
CCOC(=O)C1=C(CC)Nc2ccccc2N=C1NC(=O)c1cccc(S(=O)(=O)N2CCCC2)c1 | inactive | –
Cc1ccc(N(C(=O)Cc2cccs2)C(C(=O)NCC2CCCO2)c2ccncc2)cc1 (centres undefined) | inactive | –
C=CCc1cccc2cc(C(=O)Nc3ccc(NC(C)=O)cc3)c(=O)oc12 | inactive | –
C#CCOCCOCCOCCNc1nc(N2CCN(C(=O)C([C@@H](C)CC)n3cc(C(N)COC(=O)C(F)(F)F)nn3)CC2)nc(N2CCN(C(=O)[C@H](Cc3ccc(O)cc3)n3cc(C(N)[C@H](C)CC)nn3)CC2)n1 (some centres undefined) | inactive | –
O=C(Nc1ccc(N2CCN(C(=O)c3cccs3)CC2)cc1)c1cccnc1Cl | inactive | –
O=C(CC[C@H]1O[C@@H](n2ccc(=O)[nH]c2=O)[C@H](O)[C@@H]1O)N[C@H](Cc1ccccc1)C(=O)NCCCN1CCCC1=O | inactive | –
